The source made the active and inactive calls. The calls were made as follows: active = hit-call score of the fitted dose curve at least 0.9, where 1 is the maximum; inactive = score below 0.9.

Read-out in this assay: growth arrest and DNA damage 45 (GADD45A), GADD45A (gene 1647)
In words: LTEA_HepaRG_GADD45A: Life Technologies and Expression Analysis (LTEA) Assay for growth arrest and DNA damage 45 (GADD45A) using HepaRG (AID 2283458). The settings on record: mRNA level, 48 h; actives raise or lower the signal. The method, boiled down: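 HepaRG, 48 h exposure, 8 conc. (top 100 uM, half-log steps), 0.5% DMSO vehicle, duplicates. Read-out: qRT-PCR mRNA level, housekeeping-normalized (ACTB/GAPDH/POLR2A). Curves fit bidirectionally vs DMSO baseline.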
For `CO/N=C(/C1=NOCCO1)c1ccccc1Oc1ncnc(Oc2ccccc2Cl)c1F`, the AC50 (as a rule, the concentration giving half of the maximal activity seen) is 29.6 µM (active). Regarding `CCCCOCN(C(=O)CCl)c1c(CC)cccc1CC`, the call was inactive. On the same count and under the same terms, with `CS(=O)(=O)c1ccc(C(=O)C2C(=O)CCCC2=O)c([N+](=O)[O-])c1` the entry was “inactive”; with `O=c1n(Cl)c(=O)n(Cl)c(=O)n1Cl`, “inactive”. Turning to `CCOP(=O)(OCC)Oc1nc(Cl)c(Cl)cc1Cl`, the result was inactive. As for `Cc1cnc(C2=NC(C)(C(C)C)C(=O)N2)c(C(=O)O)c1` (stereo unspecified), the compound was called inactive. Take `O=C(O)c1c(Cl)ccc2cc(Cl)cnc12`: the AC50 was 0.00381 µM (active).

Regarding `Cc1cc(C)nc(Nc2ccccc2)n1`, the compound was classed as inactive. Same read-out and setting: to `Nc1c(Cl)c(Cl)nc(C(=O)O)c1Cl` belongs “inactive”; to `OC(c1ccc(Cl)cc1)(c1ccc(Cl)cc1)C(Cl)(Cl)Cl`, “inactive”. For `CCCCC(O)(Cn1cncn1)c1ccc(Cl)cc1Cl` (stereo unspecified), the AC50 is 89.9 µM (active). With `Nc1c(Cl)c(F)nc(OCC(=O)O)c1Cl`, the compound was classed as inactive. For the compound `CC1(C)C(C(=O)OC(C#N)c2cccc(Oc3ccccc3)c2)C1(C)C` (stereo unspecified), the compound was classed as inactive. Take `CCOc1cc(C(C)(C)C)ccc1C1COC(c2c(F)cccc2F)=N1` (stereo unspecified): the outcome was inactive.

In the case of `N#Cc1c[nH]cc1-c1cccc2c1OC(F)(F)O2`, the compound was classed as inactive.

For `CCNC(=O)NC(=O)C(C#N)=NOC`, the AC50 was 0.361 µM (active). Consider `COP(=O)(OC)O/C(C)=C/C(=O)N(C)C`, for which the compound was classed as inactive. With `CCOc1nc(F)cc2nc(S(=O)(=O)Nc3c(Cl)cccc3Cl)nn12`, the compound was classed as inactive. Same read-out and setting: with `CNC(=O)N(C)c1nnc(C(C)(C)C)s1` the entry was “inactive”. In the case of `CC(C)N1C(=O)c2ccccc2NS1(=O)=O`, the compound was called inactive. On the same count and under the same terms, with `Cc1ccc(N=CN(C)C=Nc2ccc(C)cc2C)c(C)c1` the entry was “inactive”. As for `CS(=O)(=O)c1cc(C(F)(F)F)ccc1C(=O)c1cnoc1C1CC1`, the compound was classed as inactive.

As to `C=C(C)CN(CC)c1c([N+](=O)[O-])cc(C(F)(F)F)cc1[N+](=O)[O-]`, the compound was classed as inactive. As for `COc1ccc(-c2ccccc2)cc1NNC(=O)OC(C)C`, the call was inactive. Consider `CN=C=S`, for which the compound was called inactive. Turning to `O=P(O)(O)CCCl`, the result was inactive. Still for that read-out and setting: with `C=CCOC(=O)C(C)(C)OC(=O)c1cc(-n2c(=O)cc(C(F)(F)F)n(C)c2=O)ccc1Cl` the entry was “inactive”; with `CC(C)C1(C)N=C(c2ncccc2C(=O)O)NC1=O` (stereo unspecified), “inactive”.

As to `CC(C)=CC1C(C(=O)OCc2coc(Cc3ccccc3)c2)C1(C)C` (stereo unspecified), the compound was classed as inactive. As to `COCC(C)N(C(=O)CCl)c1c(C)csc1C` (stereo unspecified), the compound was called inactive. For `Cn1c(-c2ccccc2)cc(-c2ccccc2)[n+]1C`, the result was inactive. Still for that read-out and setting: to `CSC(=O)c1c(C(F)F)nc(C(F)(F)F)c(C(=O)SC)c1CC(C)C` belongs “inactive”. On to `Clc1cccc(C(Cl)(Cl)Cl)n1`, for which the concentration at half-maximal activity (AC50) was 89.4 µM (active). For `COc1cc(OC)nc(NC(=O)NS(=O)(=O)c2ncccc2OCC(F)(F)F)n1`, the AC50 is 50 µM (active). On to `COC(=O)NS(=O)(=O)c1ccc(N)cc1`, for which the call was inactive. Regarding `COC(=O)c1c(C(F)F)nc(C(F)(F)F)c(C2=NCCS2)c1CC(C)C`, the AC50 is 0.0299 µM (active).

(Values after PubChem BioAssay (EPA / NIEHS).)
